A selection: hits, their analogues and other compounds. The true share with any hit is near 1.5%.
Efflux pump inh – antifungal efflux pump inhibition, Nile Red retention | S. cerevisiae Candida pump triplex | inhibition, % at 10 µM | 330,000 compounds, 0.44% hits | AID 485275;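 active means plate passing quality check with inhibition over a set limit, or well fluorescence over plate mean plus 4 SD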;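 further: Nile Red retained in pooled yeast measured as flow cytometry median fluorescence; higher means more Nile Red kept so more efflux inhibition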
NALP1 inh – NALP1 inhibition | S. cerevisiae NALP1/ASC/caspase-1 growth, X-gal OD620, 72 h | inhibition, % at 10 µM | 280,000 compounds, 0.61% hits | AID 2071; in the data active means inhibition mostly above about 24%, no sharp cut-off; inactive means mostly below about 32%
PolyA inhibitor – inhibitors of polyadenylation in S. cerevisiae. S. cerevisiae SKY197-pL101 polyadenylation reporter, beta-gal luminescence; efflux-impaired pdr1/pdr3 knockout yeast; score 100 = 6 SD above DMSO. activity score, % at 12 µM. 300,000 compounds, 0.02% hits. AID 1875;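 active means lowest replicate activity score at least 50, where 100 means six control SD above control mean; inconclusive means lowest score under 50 but half or more replicates reach 50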;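 further: yeast exposed to compound for 9 h at 30 °C; higher score means more reporter readthrough which indicates perturbed polyadenylation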
NLRP3 yeast inh – NALP3 inhibition in yeast | inhibition, % at 10 µM | 330,000 compounds, 0.39% hits | AID 2825 | Yeast reconstituted NLRP3/ASC/caspase-1, beta-gal luminescence, 24 h;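 active means inhibition of 50% or more; inactive means inhibition below 50%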
GASC-1 inh – human JMJD2C demethylase inhibition; GST-JMJD2C(1-420) H3K9me3 demethylation, DELFIA europium; inhibition, % at 2.35 µM; 330,000 compounds, 0.069% hits; AID 2099;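 active means more than half of a compound's replicate wells show inhibition beyond 50%, single wells judged on their own value; inconclusive means some, but no more than half, of replicates pass 50% inhibition; inactive means no replicate passes 50% inhibition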;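 further: signal counts dimethyl H3K9 product captured on neutravidin plate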
HDAC3 inhib – blocks human histone deacetylase 3. recombinant HDAC3, fluorogenic peptide/trypsin coupled, fluorescence. inhibition, % at 8.3 µM. AID 2718. 320,000 compounds, 0.15% hits. O15379; in the data active means inhibition above about 26%, passing the limit was not always enough; inconclusive means no clear call, values can overlap the other calls
Target sequence (O15379 whole entry, looked up): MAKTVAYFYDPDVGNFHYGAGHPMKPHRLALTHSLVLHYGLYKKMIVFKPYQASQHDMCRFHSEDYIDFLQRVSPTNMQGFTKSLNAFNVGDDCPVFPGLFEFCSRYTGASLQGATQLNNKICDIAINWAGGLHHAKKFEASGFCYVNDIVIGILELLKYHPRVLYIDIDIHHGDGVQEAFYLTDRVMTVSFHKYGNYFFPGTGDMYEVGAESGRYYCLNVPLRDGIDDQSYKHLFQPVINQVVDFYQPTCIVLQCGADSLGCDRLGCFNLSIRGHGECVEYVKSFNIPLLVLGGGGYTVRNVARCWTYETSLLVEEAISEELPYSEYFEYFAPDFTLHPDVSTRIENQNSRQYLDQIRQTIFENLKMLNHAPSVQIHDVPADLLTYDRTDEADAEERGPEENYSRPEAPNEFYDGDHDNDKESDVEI
Yeast cmpd fluor – flagged as fluorescent in efflux inhibitor counter-screen | shares compounds with Efflux pump inh | S. cerevisiae AD/pABC3, compound fluorescence, flow cytometry | fluorescence ratio to DMSO, % at 10 µM | 1,700 compounds, 4% hits | AID 588517;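 active means fluorescence ratio to DMSO above its plate's cutoff, the plate mean ratio plus 5 SD, cut at about 210% in these data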;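 further: unstained yeast with no Nile Red so the signal is compound autofluorescence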
CaMdr1 efflux inh – Candida Mdr1 efflux pump inhibition. shares compounds with Efflux pump inh. S. cerevisiae AD/CaMDR1, Nile Red efflux, flow cytometry. inhibition, % at 10 µM. 1,700 compounds, 1% hits; in the data active means inhibition above about 26%;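 further: higher means more Nile Red retained so more efflux inhibition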
CaCdr2 efflux inh – Candida Cdr2 efflux pump inhibition; shares compounds with Efflux pump inh; S. cerevisiae AD/CaCDR2, Nile Red retention, flow cytometry; Nile Red retention ratio vs DMSO, % at 10 µM; 1,700 compounds, 4% hits; in the data active means Nile Red retention ratio vs DMSO above about 190%;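 further: higher ratio means more blocking of Cdr2 efflux of the dye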
CaCdr1 efflux inh – Candida Cdr1 efflux pump inhibition; S. cerevisiae AD/CaCDR1, Nile Red efflux, flow cytometry; AID 588522; inhibition, % at 10 µM; 1,700 compounds, 1% hits; shares compounds with Efflux pump inh;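 active means inhibition above the screen-wide mean plus twice its standard deviation, cut at about 32% in these data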
A number is an active result; n = inactive; u = inconclusive; x = no result shown.

SMILES	Efflux pump inh	NALP1 inh	PolyA inhibitor	NLRP3 yeast inh	GASC-1 inh	HDAC3 inhib	Yeast cmpd fluor	CaMdr1 efflux inh	CaCdr2 efflux inh	CaCdr1 efflux inh
O=C(O)c1ccc(-c2ccccn2)s1	n	n	n	n	n	n	x	x	x	x
COc1ccc(S(=O)(=O)N(C(=O)c2ccco2)c2cc3sc(=O)oc3c3ccccc23)cc1	n	n	n	n	n	n	x	x	x	x
COc1ccc(-c2nc3ccccc3c(=O)n2CCOc2ccc(C)cc2C)cc1	0.7	n	n	n	n	n	n	n	n	n
CCN(CC)C(=O)CSc1nnc(-c2ccncc2)n1N	5.9	n	n	n	n	n	n	n	n	n
CC(C)(C)c1nc(NC(=O)Nc2ccccc2)sc1Br	n	n	n	n	n	n	x	x	x	x
CCCOc1cccc(C(=O)NCCNC(=O)c2ccc(C)nc2)c1	n	n	n	n	n	n	x	x	x	x
COCC1CCN(C(=O)c2cc(COc3ccc(OC)c4ccccc34)on2)C1 (centres undefined)	7.2	n	n	n	n	n	n	n	n	n
O=C(C1CCC1)N1CCc2cc(S(=O)(=O)NCc3ccccn3)ccc21	0.7	n	n	n	n	n	n	n	n	n
COc1ccc(C(=O)N2CCN(c3ccccc3)CC2)cc1S(=O)(=O)N1CCCC1	6.2	n	n	n	n	n	n	n	n	n
COc1ccc(NC2CCCN(C(=O)CCCn3cncn3)C2)cc1OC (centres undefined)	n	n	n	n	n	n	x	x	x	x
C=C(C)CSc1nc2sc3c(c2c(=O)n1-c1ccc(C)cc1)CCN(C)C3	x	n	n	n	n	x	x	x	x	x
C[C@@H]1CN(C(=O)c2cc(COc3cccc(C(F)(F)F)c3)on2)C[C@H](C)O1	0.5	n	n	n	n	n	n	n	n	n
Cc1ccc(NC(=O)c2sc(N)nc2-c2ccc([N+](=O)[O-])cc2)c(C)c1	n	n	n	n	n	n	x	x	x	x
COc1ccc(-c2nc3ccccc3c(=O)n2CCOc2ccccc2C)cc1	0.8	n	n	n	n	n	n	n	n	n
CC1(C)COC(c2ccc(F)c([N+](=O)[O-])c2)=N1	n	n	n	n	n	n	x	x	x	x
O=C(Nc1ccc(NC(=O)c2cccs2)cc1)c1cccs1	n	n	n	n	n	n	x	x	x	x
O=C(c1cn(-c2ccccc2)nc1-c1ccc(F)cc1)N1CCCCC1	11.1	n	n	n	n	n	n	n	n	n
Cc1ccc(-n2nc3c(=O)n(CC(=O)NCCc4ccccc4C)nc(C)c3c2C)cc1	4.2	n	n	n	n	n	n	n	n	n
COc1ccccc1NC(=O)c1c(N=Cc2c(O)ccc3ccccc23)cnn1C	0.4	n	n	n	n	n	n	n	n	n
CCCCCC(=O)N/N=C(\C)c1ccc(Cl)cc1	9.8	n	n	n	n	n	n	n	n	n
CC(=O)OCCn1c2nc(=O)[nH]c(=O)c-2nc2cc(C)c(C)cc21	0.7	n	n	n	n	n	n	n	n	n
CCC1=C(OC(=O)N(CC)CC)N2C(=O)OC(=NCCc3c[nH]c4ccccc34)[C@]2(Cc2ccccc2)[C@H]2C1=CC[C@H]1C(=O)N(CC(=O)OC)C(=O)[C@H]12	7.3	x	n	n	n	u	n	n	n	n
Cc1cccc(NC(=O)C2CCN(C(=O)N3CCOc4ccccc43)CC2)c1C	n	n	n	n	n	n	x	x	x	x
CCOC(=O)[C@@H]1[C@H]2COc3ccccc3[C@@H]2N2C(=O)N(c3cccc(F)c3)C(=O)[C@@]12C	n	x	x	n	n	n	x	x	x	x
COc1ccccc1/C=C/C(=O)N1CCN(S(=O)(=O)c2cccs2)CC1	n	x	x	n	n	n	x	x	x	x
